Binding signal data for 46 sequences are collected here from article PMC7819943, “Rice protein-binding microarrays: a tool to detect cis-acting elements near promoter regions in rice”.

Whole data set: some 68,000 sequences, median “fluorescence intensity (a.u.)” near 9,100, cut for the highest 2% near 16,000. This is one part of a sample in which the highest values are shown more often than they occur.

OsWRKY34, sequence (Q0JBA9 entry or part of it): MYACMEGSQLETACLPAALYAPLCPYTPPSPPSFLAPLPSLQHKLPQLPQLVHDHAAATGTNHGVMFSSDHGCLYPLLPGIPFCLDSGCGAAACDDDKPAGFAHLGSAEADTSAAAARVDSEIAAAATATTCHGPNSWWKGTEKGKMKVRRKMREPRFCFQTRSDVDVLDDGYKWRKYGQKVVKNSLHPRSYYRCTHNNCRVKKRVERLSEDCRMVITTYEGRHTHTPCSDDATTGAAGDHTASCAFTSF

The target of this assay is OsWRKY34 (Oryza sativa, UniProt Q0JBA9 1-250). The assay is described as follows: protein-binding microarray (RPBM); PBS, 2% BSA, 51.3 ng/ul salmon testes DNA, 50 uM zinc acetate, 200 nM TF, 25 C, 1 h; high values mean tight binding. The settings on record: protein: recombinant; tags: N-terminal polyhistidine and DsRed monomer fusion (pET32a); label: CyDye5-dUTP incorporated in the synthesized complementary strand; 3' TTTTT single-stranded linker to array surface; dsDNA, one strand shown. In a few lines:
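For the binding signal, per-feature fluorescence intensity was read in arbitrary units on an Axon 4000B scanner. Before scanning, a 2% BSA-blocked custom Agilent array made double-stranded with Cy5-dUTP was washed after 1 h at 25 °C with 200 nM protein and 50 µM zinc acetate. The proteins were Ni–NTA-purified transcription factors with N-terminal polyhistidine and DsRed fusions, expressed in E. coli BL21-CodonPlus.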
For the sequence “TAAGGGATGGGATGGTTGGCTTGGATCGAGTATATTTCTTCGGAGTCACCTAGTGCAG”, the binding signal was 18900 fluorescence intensity (a.u.).

Regarding “CTATACTCACCCACTTGCCAATTTGCCATTGCCAACACCTCGGAGTCACCTAGTGCAG”, the binding signal is 9100 fluorescence intensity (a.u.).

Take “TTTATTAAACCTAGTTAATCCATTGTTAGCAAATATTTAACGGAGTCACCTAGTGCAG”: the binding signal was 23300 fluorescence intensity (a.u.).

On to “CTTTCCATGGTTTTTGCTCCCGCAGCCCGGGCCACTGCCCCGGAGTCACCTAGTGCAG”, for which the binding signal was 11600 fluorescence intensity (a.u.).

For the sequence “CGCTCACTCGGTTTGGTTTGGTTTGGATTGTATTGGGTTGCGGAGTCACCTAGTGCAG”, the binding signal is 39200 fluorescence intensity (a.u.).

For the sequence “TCGGTGGGTGCCGGGCGGAGCGGTTTTTGAGGGAGGGGTCCGGAGTCACCTAGTGCAG”, the binding signal was 17600 fluorescence intensity (a.u.).

Take “GCCATGAAACCTCCTTTGCTCACTGCTTTGGAACCATACTCGGAGTCACCTAGTGCAG”: the binding signal was 9020 fluorescence intensity (a.u.).

On to “GTGCTCGGCTCCTCTCTCAGTAGCTTGTATGTGTCAGTTGCGGAGTCACCTAGTGCAG”, for which the binding signal is 10500 fluorescence intensity (a.u.).

Regarding “GTATACCTGCGCGTATACGGATGTTTTCGGCGTACATTAACGGAGTCACCTAGTGCAG”, the binding signal is 8390 fluorescence intensity (a.u.).

Turning to “CCTTTTGGACGTACGTCGATAGTTGGGTAAATATGAAAAACGGAGTCACCTAGTGCAG”, the binding signal was 11400 fluorescence intensity (a.u.).

For “ACTACAGTCCCTCGCCATGCATGCGCCGTCAGATGTCCAACGGAGTCACCTAGTGCAG”, the binding signal was 11500 fluorescence intensity (a.u.).

On to “TTCTTTGGATTTGATTGGTGCCGCCTTTTTTCGCTATTGACGGAGTCACCTAGTGCAG”, for which the binding signal is 15600 fluorescence intensity (a.u.).

“TCTCGCTCGTTTTACCGCAGCATTTTGTTGTTGCTCTAGCCGGAGTCACCTAGTGCAG”: the binding signal is 8620 fluorescence intensity (a.u.).

For “GTGTTGTGTTCATCTCCTTCGTTTACTTCTCTTCTCCTCTCGGAGTCACCTAGTGCAG”, the binding signal was 11500 fluorescence intensity (a.u.).

Take “CATGTAATTCTCTTCACTTTTGCTTGTTTGGGTTGTGAAACGGAGTCACCTAGTGCAG”: the binding signal was 10100 fluorescence intensity (a.u.).

As to “TCTTTGTTATAATTATGGGGTTGGTTTTATTCGTTTTCGACGGAGTCACCTAGTGCAG”, the binding signal was 21900 fluorescence intensity (a.u.).

“GGCCATGCTTGAATCTCTCGCCTGACATTCAGACTTCAGACGGAGTCACCTAGTGCAG”: the binding signal was 8390 fluorescence intensity (a.u.).

“GCACTTATCGTTTATTTTCTTATAATTTATTTTATCATTGCGGAGTCACCTAGTGCAG”: the binding signal is 8830 fluorescence intensity (a.u.).

Turning to “TGGTCTTGCCTCTCGCTTAGCCTTTTTGTTGCCTTGTGCTCGGAGTCACCTAGTGCAG”, the binding signal was 12300 fluorescence intensity (a.u.).

In the case of “TCCGCCCTCTGACCGCGGCGCCAAAGCTCCTCCGCGCGCGCGGAGTCACCTAGTGCAG”, the binding signal is 8030 fluorescence intensity (a.u.).

“TTACACATTTCTTTTTCATCACTGCTGATATGTTATCCTTCGGAGTCACCTAGTGCAG”: the binding signal is 9940 fluorescence intensity (a.u.).

For the sequence “AACAGTGGTATCGTTGTGTAGGGGTGGGCTGGCAAAAAGACGGAGTCACCTAGTGCAG”, the binding signal was 20000 fluorescence intensity (a.u.).

For the sequence “GCGGGAGGAGAGCGGCGGGCGGCGGGCGGCGGCGGCTGTGCGGAGTCACCTAGTGCAG”, the binding signal was 9520 fluorescence intensity (a.u.).

Consider “CTCCAGCCGATATACATGCAGCCGCTGTCATCTTTTGTTCCGGAGTCACCTAGTGCAG”, for which the binding signal was 9100 fluorescence intensity (a.u.).

Turning to “CTCTCCATCCGCTCGCGGCTCGCGCTCGCCCATCCAATCCCGGAGTCACCTAGTGCAG”, the binding signal is 10600 fluorescence intensity (a.u.).

As to “CCGCCTCCTTTGACCCTACCAAAATTTACCGTTGACCATGCGGAGTCACCTAGTGCAG”, the binding signal is 20000 fluorescence intensity (a.u.).

Turning to “ATACTCTCATTTTTGTTTGCTCTATTCTTTGCTTTTAGAACGGAGTCACCTAGTGCAG”, the binding signal was 10200 fluorescence intensity (a.u.).

With “GGAGTTTGGTTGGTTGGTGGTGTTCTTGACGGGGCATGGACGGAGTCACCTAGTGCAG”, the binding signal is 31200 fluorescence intensity (a.u.).

With “ACTTTTCGCTTTTTATATTTGCATAATTTTTTTCAATAAGCGGAGTCACCTAGTGCAG”, the binding signal was 8150 fluorescence intensity (a.u.).

Consider “GTTCCAGCCGCGTTTCCTCTCGCGGCGGCCTCGCCATTTCCGGAGTCACCTAGTGCAG”, for which the binding signal is 9070 fluorescence intensity (a.u.).

In the case of “CCGTGCCCACCTGAGCTCGCTTCGCCGCCATTGGCAGCCTCGGAGTCACCTAGTGCAG”, the binding signal was 9100 fluorescence intensity (a.u.).

Regarding “GTTTTAATAATGTGTTTGTTTTGGGTTAAAAACCATACTACGGAGTCACCTAGTGCAG”, the binding signal was 8340 fluorescence intensity (a.u.).

Consider “ATCCATCACATCACGAAACCACTTCATGTACTCTTAACATCGGAGTCACCTAGTGCAG”, for which the binding signal is 8080 fluorescence intensity (a.u.).

Take “TCCTACACCACCCCGTTCTCGCGCCCATCGATCCAACCGACGGAGTCACCTAGTGCAG”: the binding signal was 8920 fluorescence intensity (a.u.).

For “TATGTTCATTTCCTTATTTGCCTCTCGTCATGTCTCTTGACGGAGTCACCTAGTGCAG”, the binding signal was 10200 fluorescence intensity (a.u.).

Consider “CCGTTGACTTTTTAGTACATGTTTAACCGTTCGTCTTATTCGGAGTCACCTAGTGCAG”, for which the binding signal is 38600 fluorescence intensity (a.u.).

Consider “TATATAACACAAAATAAGATCAACGTTGACCCGGGTTGACCGGAGTCACCTAGTGCAG”, for which the binding signal was 10200 fluorescence intensity (a.u.).

Take “ATTCGTTTCGTATTTATGCCCGATATTATCCGTGCTTCTACGGAGTCACCTAGTGCAG”: the binding signal was 9200 fluorescence intensity (a.u.).

As to “TTAATGTATGACACTGTTGACTTTTTTTCCAACGTTTGACCGGAGTCACCTAGTGCAG”, the binding signal is 21900 fluorescence intensity (a.u.).

“GATCAGAGATGAGGGCGGGCGGGTTGACTGGGAGAGTAGACGGAGTCACCTAGTGCAG”: the binding signal was 20500 fluorescence intensity (a.u.).

For “AGTTGGGCAGCAGTGGGTTGTGATATACTATGTGAATTATCGGAGTCACCTAGTGCAG”, the binding signal was 9100 fluorescence intensity (a.u.).

For “ACGATCAGTGTCATCACAGGGCGGCGGGGTTCCTATCCATCGGAGTCACCTAGTGCAG”, the binding signal was 13200 fluorescence intensity (a.u.).

“CTTTTATTTAACGGATGTTTCACCATGGTCTTTACTGTAGCGGAGTCACCTAGTGCAG”: the binding signal is 9320 fluorescence intensity (a.u.).

For “AGTCAGTGGGTAAATTCTTTAAAAACTCCTATGTTTTTTCCGGAGTCACCTAGTGCAG”, the binding signal is 9550 fluorescence intensity (a.u.).

In the case of “CCCAGTTTTATTTCTGCAGTTCATTTTATGAGAGCATTCTCGGAGTCACCTAGTGCAG”, the binding signal was 8120 fluorescence intensity (a.u.).

As for “GGGGTTTTTCTTATGTTAGTATATGTGTGGGATGTGTGAACGGAGTCACCTAGTGCAG”, the binding signal is 16800 fluorescence intensity (a.u.).
